The record followed here is PubChem BioAssay (Tox21).

SMILES strings stand for the structures. Calls of active or inactive are those of the source. The call rests on the fitted dose curve; in most records, active means well fitted curve in the direction sought with a large enough effect in the repeat runs; inconclusive means weak or mixed curves; inactive means flat fitted curve, though single readings scatter.

A short description of the first assay: qHTS assay to test for compound auto fluorescence at 460 nm (blue) in HEK293 cells (AID 720678). The conditions noted are these: blue autofluorescence 405/460 nm; series mostly up to 91.3 µM. An outline of the steps:
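Auto fluorescence in the blue band was quantified as triamterene equivalency. HEK293 cells were seeded at 2,000/well, dosed after a 4-5 hr attachment, and kept overnight at 37C before the 405/460 nm reading.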
For `CC(C)C(=O)OCC(C)(C)C(OC(=O)C(C)C)C(C)C` (centres undefined), the compound was called inactive.
Regarding `C#C[C@]1(O)CC[C@H]2[C@@H]3CCC4=CC(=O)CC[C@]4(C)[C@H]3CC[C@@]21C`, the outcome was inactive.
On to `NNC(N)=S`, for which the compound was classed as inactive.
`Oc1c(Cl)c(Cl)c(Cl)c(Cl)c1Cl`: the outcome was inactive.
`CCCCCCOC(=O)c1ccccc1C(=O)OCCCCCC`: the call was inactive.
With `Cc1cc(Cl)ccc1OCCCC(=O)O`, the compound was called inactive.
On the same count and under the same terms, the same measure for `CC(C)N(C(=O)SCC(Cl)=C(Cl)Cl)C(C)C`: “inactive”; for `O=c1oc2ccccc2c(O)c1C(CC(O)c1ccc(-c2ccc(Br)cc2)cc1)c1ccccc1` (centres undefined): “inactive”.
`CCCCC(CC)COC(=O)c1ccc(C(=O)OCC(CC)CCCC)c(C(=O)OCC(CC)CCCC)c1` (centres undefined): the outcome was inactive.

Another assay in a line: qHTS assay to test for compound auto fluorescence at 590 nm (red) in HEK293 cells (AID 720679). The settings on record: red autofluorescence 540/590 nm; series mostly up to 91.3 µM. An outline of the steps: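 Autofluorescence equivalency to Rose Bengal sodium, 540/590nm, in HEK293 cells exposed overnight to 23 nL compound per well.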
`O=C1C=CC(=O)C=C1`: the outcome was inactive.
Take `C=CCc1ccc2c(c1)OCO2`: the outcome was inactive.
On the same count and under the same terms, the same measure for `CCCCOCCOP(=O)(OCCOCCCC)OCCOCCCC`: “inactive”; for `N[C@@H](Cc1ccc(N(CCCl)CCCl)cc1)C(=O)O`: “inactive”.
Still for that read-out and setting: for `CCC(=O)O[C@H]1CC[C@H]2[C@@H]3CCC4=CC(=O)CC[C@]4(C)[C@H]3CC[C@]12C` the value was “inactive”; for `CCOC(=S)S`, “inactive”.
`Nn1cnnc1`: the call was inactive.
On the same count and under the same terms, for `c1ccc(N=Nc2ccccc2)cc1` the value was “inactive”; for `COc1ccc(C=O)cc1`, “inactive”; for `ClC1C(Cl)C(Cl)C(Cl)C(Cl)C1Cl` (centres undefined), “inactive”.
For the compound `c1ccc(NNc2ccccc2)cc1`, the compound was classed as inactive.
In the case of `C[C@]12CCC(=O)C(O)=C1CC[C@@H]1[C@@H]2CC[C@]2(C)C(=O)CC[C@@H]12`, the compound was classed as inactive.
For the compound `CCN(CC)N=O`, the call was inactive.
As to `CCCCN(CCCC)N=O`, the compound was classed as inactive.
For the compound `C=CCN(CC=C)C(=O)C(Cl)Cl`, the compound was classed as inactive.
